Legend:
Assay in all cases: log2 ratio of Biotin-Ahx-Ub-VS probe labelling (fragment/DMSO); higher = less target engagement (more negative = stronger competition), active = hit call of the paper (q ≤ 0.05, log2 ratio ≤ -1)
Settings in all cases: compound concentration: 200 uM; treatment time: 3 h
[1] = target: T1, USP42 (UniProt Q9H9J4)
T1 sequence (whole entry): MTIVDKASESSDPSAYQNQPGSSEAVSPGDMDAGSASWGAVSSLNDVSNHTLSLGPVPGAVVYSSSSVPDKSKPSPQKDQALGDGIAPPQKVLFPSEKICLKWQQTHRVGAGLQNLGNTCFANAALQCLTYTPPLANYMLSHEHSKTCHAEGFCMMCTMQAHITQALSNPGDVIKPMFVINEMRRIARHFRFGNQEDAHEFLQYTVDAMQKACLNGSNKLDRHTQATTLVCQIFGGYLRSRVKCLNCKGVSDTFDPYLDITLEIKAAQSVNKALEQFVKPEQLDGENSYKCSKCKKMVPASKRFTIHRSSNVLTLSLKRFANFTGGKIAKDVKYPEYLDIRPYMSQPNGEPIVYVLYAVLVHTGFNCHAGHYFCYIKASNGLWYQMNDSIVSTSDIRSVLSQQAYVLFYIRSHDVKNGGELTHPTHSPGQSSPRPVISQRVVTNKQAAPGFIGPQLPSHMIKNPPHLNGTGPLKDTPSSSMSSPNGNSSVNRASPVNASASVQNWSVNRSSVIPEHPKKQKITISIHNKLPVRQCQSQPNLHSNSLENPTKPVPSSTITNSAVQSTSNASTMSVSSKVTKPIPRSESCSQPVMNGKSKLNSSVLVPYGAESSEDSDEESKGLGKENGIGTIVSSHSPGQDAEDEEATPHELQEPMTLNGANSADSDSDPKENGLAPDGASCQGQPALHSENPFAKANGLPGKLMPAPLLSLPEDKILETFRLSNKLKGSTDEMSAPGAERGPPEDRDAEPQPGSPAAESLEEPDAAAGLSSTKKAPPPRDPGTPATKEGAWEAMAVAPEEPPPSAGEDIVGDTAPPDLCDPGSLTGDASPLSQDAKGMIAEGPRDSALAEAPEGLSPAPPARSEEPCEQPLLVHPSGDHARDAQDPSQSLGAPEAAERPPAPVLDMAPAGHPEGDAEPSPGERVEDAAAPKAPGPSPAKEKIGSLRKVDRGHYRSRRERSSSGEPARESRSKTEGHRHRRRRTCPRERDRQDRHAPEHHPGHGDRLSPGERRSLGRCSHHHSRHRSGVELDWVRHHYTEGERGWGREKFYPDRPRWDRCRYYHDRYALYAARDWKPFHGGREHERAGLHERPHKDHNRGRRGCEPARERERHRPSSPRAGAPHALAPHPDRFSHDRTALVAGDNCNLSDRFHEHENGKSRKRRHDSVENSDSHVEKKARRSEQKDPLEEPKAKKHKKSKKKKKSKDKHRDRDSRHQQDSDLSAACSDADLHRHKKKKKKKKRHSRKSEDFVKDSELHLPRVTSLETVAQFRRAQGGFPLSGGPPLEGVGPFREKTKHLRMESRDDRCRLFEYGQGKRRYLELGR
In short: (§1)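 Labelled DUBs from HEK293T lysate were NeutrAvidin-enriched, digested with LysC and trypsin, and run by diaPASEF LC-MS/MS. Before that, each 495 µg sample in Tris/CHAPS/IGEPAL buffer with protease inhibitors was treated in triplicate with fragment at 200 µM or vehicle for 3 h, then with Biotin-Ahx-Ub-VS at 0.5 µM final for 1 h. Values are average log2 ratios of fragment over vehicle by unpaired t-test, based on global-median-normalised Spectronaut label-free quantities from proteins with ≥2 unique peptides.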

[2] = target: USP46 (UniProt P62068)
In short: as §1

[3] = target: T2, USP47 (UniProt Q96K76)
T2 sequence (whole entry): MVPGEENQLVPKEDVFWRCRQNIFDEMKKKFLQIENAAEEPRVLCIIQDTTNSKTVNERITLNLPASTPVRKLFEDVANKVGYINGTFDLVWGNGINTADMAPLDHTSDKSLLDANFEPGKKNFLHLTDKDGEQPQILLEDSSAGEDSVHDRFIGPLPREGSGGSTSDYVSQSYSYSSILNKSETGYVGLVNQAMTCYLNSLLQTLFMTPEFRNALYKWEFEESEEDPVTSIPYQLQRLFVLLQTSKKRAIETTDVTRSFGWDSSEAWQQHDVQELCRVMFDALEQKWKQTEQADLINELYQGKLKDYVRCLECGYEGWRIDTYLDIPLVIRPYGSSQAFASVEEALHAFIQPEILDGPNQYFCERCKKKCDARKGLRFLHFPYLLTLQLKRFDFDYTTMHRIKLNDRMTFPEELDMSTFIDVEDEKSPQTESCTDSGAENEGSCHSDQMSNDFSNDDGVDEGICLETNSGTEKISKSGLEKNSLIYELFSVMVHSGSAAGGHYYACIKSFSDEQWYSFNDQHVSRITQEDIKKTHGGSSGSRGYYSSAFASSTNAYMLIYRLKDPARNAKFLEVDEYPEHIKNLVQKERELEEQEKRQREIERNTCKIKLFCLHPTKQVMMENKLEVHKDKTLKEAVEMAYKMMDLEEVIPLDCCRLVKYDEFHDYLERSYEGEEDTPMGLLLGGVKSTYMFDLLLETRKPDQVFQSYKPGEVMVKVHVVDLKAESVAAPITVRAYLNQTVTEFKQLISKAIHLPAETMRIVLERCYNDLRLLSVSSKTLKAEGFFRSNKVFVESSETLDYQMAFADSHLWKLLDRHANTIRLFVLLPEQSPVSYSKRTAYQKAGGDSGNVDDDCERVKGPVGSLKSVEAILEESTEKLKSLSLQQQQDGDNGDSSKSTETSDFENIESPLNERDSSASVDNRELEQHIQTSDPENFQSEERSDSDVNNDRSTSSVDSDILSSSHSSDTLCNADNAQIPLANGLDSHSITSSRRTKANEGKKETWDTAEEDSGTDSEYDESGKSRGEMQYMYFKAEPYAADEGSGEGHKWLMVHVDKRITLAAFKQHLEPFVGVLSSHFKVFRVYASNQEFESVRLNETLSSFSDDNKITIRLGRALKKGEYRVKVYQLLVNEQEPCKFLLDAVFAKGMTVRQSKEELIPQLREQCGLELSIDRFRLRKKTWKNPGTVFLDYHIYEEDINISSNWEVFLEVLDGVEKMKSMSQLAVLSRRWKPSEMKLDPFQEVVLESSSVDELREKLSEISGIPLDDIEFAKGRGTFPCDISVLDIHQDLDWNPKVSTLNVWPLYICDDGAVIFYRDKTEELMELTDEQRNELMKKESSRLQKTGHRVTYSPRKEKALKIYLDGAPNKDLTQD
In short: as §1

[4] = target: T3, USP48 (UniProt Q86UV5)
T3 sequence (whole entry): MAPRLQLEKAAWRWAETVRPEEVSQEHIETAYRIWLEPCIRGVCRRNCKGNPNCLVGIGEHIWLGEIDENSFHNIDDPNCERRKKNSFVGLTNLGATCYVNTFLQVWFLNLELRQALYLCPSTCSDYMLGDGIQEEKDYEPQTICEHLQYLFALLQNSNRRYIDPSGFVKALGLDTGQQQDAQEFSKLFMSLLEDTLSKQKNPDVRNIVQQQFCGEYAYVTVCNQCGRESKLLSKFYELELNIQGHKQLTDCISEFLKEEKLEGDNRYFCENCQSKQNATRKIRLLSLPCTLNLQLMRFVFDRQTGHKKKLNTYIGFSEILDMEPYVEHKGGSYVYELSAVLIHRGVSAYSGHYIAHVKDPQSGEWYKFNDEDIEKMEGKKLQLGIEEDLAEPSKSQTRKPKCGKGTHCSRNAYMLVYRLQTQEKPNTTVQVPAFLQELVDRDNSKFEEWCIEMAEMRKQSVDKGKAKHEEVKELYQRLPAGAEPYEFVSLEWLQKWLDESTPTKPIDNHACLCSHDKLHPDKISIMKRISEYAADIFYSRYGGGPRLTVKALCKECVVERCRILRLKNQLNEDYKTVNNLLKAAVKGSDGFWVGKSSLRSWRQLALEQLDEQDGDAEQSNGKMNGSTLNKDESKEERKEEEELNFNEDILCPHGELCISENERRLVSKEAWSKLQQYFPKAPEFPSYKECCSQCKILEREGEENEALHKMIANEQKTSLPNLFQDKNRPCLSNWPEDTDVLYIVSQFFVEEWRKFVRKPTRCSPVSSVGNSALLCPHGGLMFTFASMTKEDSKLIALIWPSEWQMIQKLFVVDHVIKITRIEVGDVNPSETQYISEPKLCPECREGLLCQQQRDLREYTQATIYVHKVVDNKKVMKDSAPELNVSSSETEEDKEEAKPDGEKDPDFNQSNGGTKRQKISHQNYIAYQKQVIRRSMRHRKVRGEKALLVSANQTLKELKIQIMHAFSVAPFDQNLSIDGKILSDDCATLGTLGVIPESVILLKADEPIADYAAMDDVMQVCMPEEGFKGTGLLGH
In short: as §1

[5] = target: T4, USP5 (UniProt P45974)
T4 sequence (whole entry): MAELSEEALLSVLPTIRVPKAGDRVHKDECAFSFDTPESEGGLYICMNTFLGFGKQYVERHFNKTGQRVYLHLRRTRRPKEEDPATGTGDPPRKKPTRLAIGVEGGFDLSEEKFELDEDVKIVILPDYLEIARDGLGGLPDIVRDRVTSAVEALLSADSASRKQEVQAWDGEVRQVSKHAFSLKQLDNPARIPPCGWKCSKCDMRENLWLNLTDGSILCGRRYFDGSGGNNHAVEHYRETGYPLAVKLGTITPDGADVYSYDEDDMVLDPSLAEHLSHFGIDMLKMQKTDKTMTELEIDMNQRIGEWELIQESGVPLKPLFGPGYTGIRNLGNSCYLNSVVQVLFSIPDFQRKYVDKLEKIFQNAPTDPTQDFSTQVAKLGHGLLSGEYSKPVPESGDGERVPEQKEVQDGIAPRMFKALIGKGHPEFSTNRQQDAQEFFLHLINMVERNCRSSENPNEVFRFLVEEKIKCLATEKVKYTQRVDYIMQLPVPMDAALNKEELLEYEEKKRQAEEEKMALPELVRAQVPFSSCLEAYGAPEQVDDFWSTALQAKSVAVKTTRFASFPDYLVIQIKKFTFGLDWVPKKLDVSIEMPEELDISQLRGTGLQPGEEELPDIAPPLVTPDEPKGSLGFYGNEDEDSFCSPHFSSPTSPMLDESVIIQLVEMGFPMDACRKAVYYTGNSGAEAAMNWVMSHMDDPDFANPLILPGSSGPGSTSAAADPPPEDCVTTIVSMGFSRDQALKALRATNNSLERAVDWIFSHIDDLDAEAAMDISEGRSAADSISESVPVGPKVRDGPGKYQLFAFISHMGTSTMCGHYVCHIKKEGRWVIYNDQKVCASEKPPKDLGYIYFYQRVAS
In short: as §1

[6] = target: USP54 (UniProt Q70EL1)
In short: as §1

[7] = target: USP7 (UniProt Q93009)
In short: as §1

[8] = target: T5, USP8 (UniProt P40818)
T5 sequence (whole entry): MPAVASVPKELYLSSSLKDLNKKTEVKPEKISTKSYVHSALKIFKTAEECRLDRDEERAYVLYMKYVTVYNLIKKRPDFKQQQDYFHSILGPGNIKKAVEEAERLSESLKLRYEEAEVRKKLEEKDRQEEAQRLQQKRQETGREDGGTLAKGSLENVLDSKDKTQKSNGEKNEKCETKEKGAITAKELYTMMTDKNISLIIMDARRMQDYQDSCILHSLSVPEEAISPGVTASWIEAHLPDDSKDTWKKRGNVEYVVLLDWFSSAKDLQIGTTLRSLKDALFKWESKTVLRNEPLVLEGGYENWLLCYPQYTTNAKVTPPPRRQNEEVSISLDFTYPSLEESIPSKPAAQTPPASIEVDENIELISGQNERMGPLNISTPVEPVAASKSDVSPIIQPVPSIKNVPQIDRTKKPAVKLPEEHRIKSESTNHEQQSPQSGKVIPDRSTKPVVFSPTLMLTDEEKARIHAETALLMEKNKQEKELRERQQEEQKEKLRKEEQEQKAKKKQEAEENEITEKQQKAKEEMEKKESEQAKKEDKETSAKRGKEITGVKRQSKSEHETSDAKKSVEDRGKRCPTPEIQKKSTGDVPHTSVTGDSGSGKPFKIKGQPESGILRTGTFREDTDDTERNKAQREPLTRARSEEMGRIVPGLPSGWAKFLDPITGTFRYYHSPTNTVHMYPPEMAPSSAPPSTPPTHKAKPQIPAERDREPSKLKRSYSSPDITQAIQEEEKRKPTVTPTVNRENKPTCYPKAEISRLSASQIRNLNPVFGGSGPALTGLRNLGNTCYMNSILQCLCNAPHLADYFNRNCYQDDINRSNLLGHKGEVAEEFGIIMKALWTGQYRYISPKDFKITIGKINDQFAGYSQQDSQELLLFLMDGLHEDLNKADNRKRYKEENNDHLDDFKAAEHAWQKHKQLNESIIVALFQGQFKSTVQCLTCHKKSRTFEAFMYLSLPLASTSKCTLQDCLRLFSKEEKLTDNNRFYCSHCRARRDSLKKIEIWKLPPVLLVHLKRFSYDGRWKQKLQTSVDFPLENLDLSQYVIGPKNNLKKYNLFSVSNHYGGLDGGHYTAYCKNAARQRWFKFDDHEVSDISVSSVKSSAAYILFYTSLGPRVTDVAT
In short: as §1

[9] = target: USP9X (UniProt Q93008)
In short: as §1

[10] = target: UniProt O00487
In short: as §1

Measured: log2 ratio of Biotin-Ahx-Ub-VS probe labelling

UniProt O00487, sequence (O00487 whole entry): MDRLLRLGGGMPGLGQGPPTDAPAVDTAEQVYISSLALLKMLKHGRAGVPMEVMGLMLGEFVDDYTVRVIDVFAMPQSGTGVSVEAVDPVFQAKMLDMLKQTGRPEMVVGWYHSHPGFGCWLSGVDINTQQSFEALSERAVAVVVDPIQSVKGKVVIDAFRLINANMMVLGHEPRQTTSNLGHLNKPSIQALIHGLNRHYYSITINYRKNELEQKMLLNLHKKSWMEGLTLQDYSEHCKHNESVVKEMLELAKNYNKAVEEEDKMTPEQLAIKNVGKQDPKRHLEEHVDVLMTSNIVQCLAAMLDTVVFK
USP46, sequence (P62068 whole entry): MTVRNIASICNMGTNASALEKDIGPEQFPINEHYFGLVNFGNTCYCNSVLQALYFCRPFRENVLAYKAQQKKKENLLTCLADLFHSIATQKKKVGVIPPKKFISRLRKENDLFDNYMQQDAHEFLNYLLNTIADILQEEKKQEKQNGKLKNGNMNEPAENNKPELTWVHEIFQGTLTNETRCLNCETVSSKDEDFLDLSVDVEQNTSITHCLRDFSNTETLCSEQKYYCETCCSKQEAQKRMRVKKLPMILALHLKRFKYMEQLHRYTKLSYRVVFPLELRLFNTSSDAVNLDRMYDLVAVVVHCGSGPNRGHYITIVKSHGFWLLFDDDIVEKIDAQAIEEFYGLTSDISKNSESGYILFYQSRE
USP9X, sequence (Q93008 whole entry): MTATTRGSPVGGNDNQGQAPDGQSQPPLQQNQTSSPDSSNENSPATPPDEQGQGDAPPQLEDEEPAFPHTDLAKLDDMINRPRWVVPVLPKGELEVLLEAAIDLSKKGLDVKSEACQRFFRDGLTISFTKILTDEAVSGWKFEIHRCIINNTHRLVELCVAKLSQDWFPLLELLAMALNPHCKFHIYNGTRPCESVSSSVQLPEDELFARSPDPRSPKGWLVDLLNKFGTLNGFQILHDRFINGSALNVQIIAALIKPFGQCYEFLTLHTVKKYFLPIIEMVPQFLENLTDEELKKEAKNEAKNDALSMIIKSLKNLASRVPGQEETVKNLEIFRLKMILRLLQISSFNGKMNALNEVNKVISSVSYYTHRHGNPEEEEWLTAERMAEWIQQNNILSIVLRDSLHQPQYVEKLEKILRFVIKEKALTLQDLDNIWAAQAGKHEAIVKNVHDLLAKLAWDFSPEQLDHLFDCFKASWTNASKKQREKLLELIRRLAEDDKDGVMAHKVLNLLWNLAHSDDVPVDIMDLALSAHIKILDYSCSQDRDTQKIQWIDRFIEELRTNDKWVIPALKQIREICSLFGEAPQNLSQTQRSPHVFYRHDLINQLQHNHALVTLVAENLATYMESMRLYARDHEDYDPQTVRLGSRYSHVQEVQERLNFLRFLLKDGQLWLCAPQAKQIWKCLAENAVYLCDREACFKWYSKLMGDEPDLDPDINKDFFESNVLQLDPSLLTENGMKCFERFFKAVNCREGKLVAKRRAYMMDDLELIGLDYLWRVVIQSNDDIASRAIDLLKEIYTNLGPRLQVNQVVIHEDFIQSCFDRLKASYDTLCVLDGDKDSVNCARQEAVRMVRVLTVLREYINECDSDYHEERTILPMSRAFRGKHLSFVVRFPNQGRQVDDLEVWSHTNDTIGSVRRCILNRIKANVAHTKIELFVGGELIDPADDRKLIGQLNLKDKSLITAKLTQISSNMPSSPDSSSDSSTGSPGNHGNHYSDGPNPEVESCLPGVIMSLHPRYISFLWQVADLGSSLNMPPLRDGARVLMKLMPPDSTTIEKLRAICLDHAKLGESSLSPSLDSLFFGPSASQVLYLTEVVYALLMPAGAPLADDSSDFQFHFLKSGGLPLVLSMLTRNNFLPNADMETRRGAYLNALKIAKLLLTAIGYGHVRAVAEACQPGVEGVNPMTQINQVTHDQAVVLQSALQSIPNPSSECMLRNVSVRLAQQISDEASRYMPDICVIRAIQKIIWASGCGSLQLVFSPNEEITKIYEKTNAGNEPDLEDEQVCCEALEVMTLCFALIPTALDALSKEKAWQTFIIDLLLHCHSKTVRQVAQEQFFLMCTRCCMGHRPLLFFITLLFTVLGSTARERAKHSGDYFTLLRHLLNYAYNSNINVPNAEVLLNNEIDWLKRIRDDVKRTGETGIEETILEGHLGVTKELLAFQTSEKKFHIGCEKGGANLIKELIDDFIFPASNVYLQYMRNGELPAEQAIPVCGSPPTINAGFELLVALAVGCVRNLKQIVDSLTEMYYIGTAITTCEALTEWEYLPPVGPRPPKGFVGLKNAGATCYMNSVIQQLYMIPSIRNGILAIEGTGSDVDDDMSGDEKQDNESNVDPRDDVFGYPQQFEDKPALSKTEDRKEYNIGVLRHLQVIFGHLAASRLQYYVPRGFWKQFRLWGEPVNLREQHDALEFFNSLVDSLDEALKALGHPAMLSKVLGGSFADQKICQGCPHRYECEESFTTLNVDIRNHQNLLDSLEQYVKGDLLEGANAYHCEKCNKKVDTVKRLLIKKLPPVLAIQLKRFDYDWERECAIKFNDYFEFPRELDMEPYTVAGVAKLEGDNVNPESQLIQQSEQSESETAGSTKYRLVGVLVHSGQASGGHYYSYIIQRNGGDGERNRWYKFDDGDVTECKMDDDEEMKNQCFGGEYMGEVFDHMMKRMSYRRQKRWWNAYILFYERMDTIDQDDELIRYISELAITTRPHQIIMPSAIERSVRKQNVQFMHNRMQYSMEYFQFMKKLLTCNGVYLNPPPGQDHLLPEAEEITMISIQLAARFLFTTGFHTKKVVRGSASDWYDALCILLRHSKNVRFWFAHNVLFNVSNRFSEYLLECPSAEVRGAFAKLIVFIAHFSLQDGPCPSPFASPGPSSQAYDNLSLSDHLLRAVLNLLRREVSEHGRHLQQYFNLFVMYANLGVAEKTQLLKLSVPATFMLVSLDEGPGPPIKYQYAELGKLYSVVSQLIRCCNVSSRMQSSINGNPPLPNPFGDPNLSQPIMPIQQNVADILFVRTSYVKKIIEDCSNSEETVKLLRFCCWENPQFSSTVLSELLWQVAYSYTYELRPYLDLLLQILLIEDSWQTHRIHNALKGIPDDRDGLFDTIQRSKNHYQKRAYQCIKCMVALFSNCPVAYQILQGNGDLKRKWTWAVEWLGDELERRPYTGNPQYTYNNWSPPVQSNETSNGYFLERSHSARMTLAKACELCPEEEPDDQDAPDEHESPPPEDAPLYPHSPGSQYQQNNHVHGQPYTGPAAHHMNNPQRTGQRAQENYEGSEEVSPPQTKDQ
USP7, sequence (Q93009 whole entry, looked up): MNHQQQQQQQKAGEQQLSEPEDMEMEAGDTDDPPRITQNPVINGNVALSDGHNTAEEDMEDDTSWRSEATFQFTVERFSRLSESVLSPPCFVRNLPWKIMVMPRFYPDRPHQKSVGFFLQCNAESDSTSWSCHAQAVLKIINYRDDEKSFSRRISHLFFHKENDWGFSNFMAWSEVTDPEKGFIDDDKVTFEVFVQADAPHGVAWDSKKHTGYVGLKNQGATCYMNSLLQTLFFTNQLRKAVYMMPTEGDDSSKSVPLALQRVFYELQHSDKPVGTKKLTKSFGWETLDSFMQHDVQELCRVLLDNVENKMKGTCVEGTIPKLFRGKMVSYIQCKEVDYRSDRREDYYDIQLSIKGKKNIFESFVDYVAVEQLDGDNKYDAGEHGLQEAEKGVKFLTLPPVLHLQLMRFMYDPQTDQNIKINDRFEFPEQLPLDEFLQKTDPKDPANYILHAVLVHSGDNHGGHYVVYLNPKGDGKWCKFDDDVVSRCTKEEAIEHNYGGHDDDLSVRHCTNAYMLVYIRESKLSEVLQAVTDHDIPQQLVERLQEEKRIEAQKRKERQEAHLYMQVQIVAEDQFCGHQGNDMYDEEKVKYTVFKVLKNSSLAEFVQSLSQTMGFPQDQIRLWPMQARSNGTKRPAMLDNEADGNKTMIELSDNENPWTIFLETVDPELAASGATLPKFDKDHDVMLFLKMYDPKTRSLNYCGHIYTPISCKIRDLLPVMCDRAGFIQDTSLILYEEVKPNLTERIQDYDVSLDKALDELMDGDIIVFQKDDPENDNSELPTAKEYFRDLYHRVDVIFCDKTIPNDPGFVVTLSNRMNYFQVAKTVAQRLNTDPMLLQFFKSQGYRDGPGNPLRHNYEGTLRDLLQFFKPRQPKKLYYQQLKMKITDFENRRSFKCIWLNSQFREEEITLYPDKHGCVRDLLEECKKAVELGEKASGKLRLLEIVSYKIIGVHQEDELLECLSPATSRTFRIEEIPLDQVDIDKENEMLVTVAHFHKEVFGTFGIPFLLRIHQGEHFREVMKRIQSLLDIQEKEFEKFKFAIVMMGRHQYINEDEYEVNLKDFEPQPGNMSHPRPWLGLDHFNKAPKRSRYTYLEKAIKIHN

COc1ccc(-c2csc(NC(=O)CCl)n2)cc1
inactive: [1] -0.269 | [2] -0.355 | [3] -0.0139 | [4] -0.611 | [5] 0.0191 | [6] 0.204 | [7] -0.576 | [8] -0.316 | [9] -0.66 | [10] -0.101

Source: the supplement of paper PMC11732987, “Enantioselective OTUD7B fragment discovery through chemoproteomics screening and high-throughput optimisation” (Communications Chemistry, 2025)
